HP1b chromo inh = HTS for Inhibitors of HP1-beta Chromodomain Interactions with Methylated Histone Tails | AlphaScreen HP1-beta / biotin-H3K9me3 peptide binding | AID 540317, 2011 | Chromobox protein homolog 1 (Homo sapiens), P83916 | Potency, µM (highest dose often 114 µM), without a hit: at the highest dose activity change, negative = inhibition, actives largely listed as inhibitors | hit rate 0.56% among 390,000; note: nearly all actives have a fitted effect of over 70% in size
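AlphaScreen: HP1-beta (50 nM) preformed 30 min with biotin-H3(1-18)K9me3 peptide (50 nM) in PBS pH 7.4, 0.01% Tween-20. Compound added for 30 min at RT, then streptavidin donor/nickel chelate acceptor beads (10 ug/mL) for 30 min.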
Sfp PPTase inh = qHTS Assay for Inhibitors of Bacillus subtilis Sfp phosphopantetheinyl transferase (PPTase) | Biochemical Sfp PPTase activity, qHTS | hit rate 3.5% among 310,000 | Potency, µM, for inactives: largest response in the series, negative = inhibition, most hits filed as inhibitors | 4'-phosphopantetheinyl transferase ffp (Bacillus subtilis), Q9F4F7;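 note: the enzyme is Sfp with the accession as filed and its product quenches rhodamine fluorescence; 0% = enzyme reaction without inhibitor and -100% = no enzyme wells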
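Fluorescence-quenching assay: 15 nM Sfp-PPTase preincubated 15 min at room temperature with compound, then 5 uM rhodamine-CoA and 12.5 uM BHQ-2-labelled YbbR peptide added. Fluorescence (ex 525/em 598 nm) read at start and after 30 min; difference gives rate.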
G9a inh = qHTS Assay for Inhibitors of Histone Lysine Methyltransferase G9a; Histone-lysine N-methyltransferase EHMT2 (Homo sapiens), Q96KQ7; G9a H3K9 monomethylation, AlphaScreen, 2 h; Potency, µM (doses to about 102 µM), for inactives: top-dose activity, negative = inhibition, usual class: inhibitors; hit rate 8.8% among 350,000; note: % is set by controls: 0 for no effect and ±100 for the full control effect; nearly all actives have a fitted effect of over 75% in size
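Methyltransferase reactions run at room temperature for 2 h (20 nM enzyme, 500 nM biotin-H3K9 peptide, 20 uM SAM) after a 15 min compound preincubation; product detected by AlphaScreen beads and anti-H3K9me1 antibody.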
L3MBTL1 block = qHTS Assay for the Inhibitors of L3MBTL1; Lethal(3)malignant brain tumor-like protein 1 (Homo sapiens), Q9Y468; AlphaScreen L3MBTL1–H3K9me1 peptide binding; Potency, µM (doses to about 57.1 µM), without a hit: top-dose activity, negative = inhibition, hits mostly inhibitors; hit rate 0.66% among 230,000; AID 485360, 2010; note: % is set by controls: 0 for no effect and ±100 for the full control effect; nearly all actives have a fitted effect of over 60% in size
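L3MBTL1 (50 nM) pre-complexed 30 min with biotinylated H3(1-15)K9me1 peptide (75 nM), then compounds added for 30 min at room temperature; AlphaScreen streptavidin donor/nickel chelate acceptor beads (10 ug/mL final) read after 30 min dark incubation.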
BAZ2B inh = qHTS Assay for Inhibitors of BAZ2B | Potency, µM (top dose mostly 114 µM), for inactives: top-dose activity change, negative = inhibition, most hits filed as inhibitors | AID 504333, 2011 | AlphaScreen BAZ2B-H3K14Ac peptide displacement | hit rate 4.4% among 360,000 | Bromodomain adjacent to zinc finger domain protein 2B (Homo sapiens), Q9UIF8; note: % is set by controls: 0 for no effect and ±100 for the full control effect; nearly all actives have a fitted effect of over 60% in size
Target sequence (Q9UIF8 whole entry, looked up, the tested form may be a part): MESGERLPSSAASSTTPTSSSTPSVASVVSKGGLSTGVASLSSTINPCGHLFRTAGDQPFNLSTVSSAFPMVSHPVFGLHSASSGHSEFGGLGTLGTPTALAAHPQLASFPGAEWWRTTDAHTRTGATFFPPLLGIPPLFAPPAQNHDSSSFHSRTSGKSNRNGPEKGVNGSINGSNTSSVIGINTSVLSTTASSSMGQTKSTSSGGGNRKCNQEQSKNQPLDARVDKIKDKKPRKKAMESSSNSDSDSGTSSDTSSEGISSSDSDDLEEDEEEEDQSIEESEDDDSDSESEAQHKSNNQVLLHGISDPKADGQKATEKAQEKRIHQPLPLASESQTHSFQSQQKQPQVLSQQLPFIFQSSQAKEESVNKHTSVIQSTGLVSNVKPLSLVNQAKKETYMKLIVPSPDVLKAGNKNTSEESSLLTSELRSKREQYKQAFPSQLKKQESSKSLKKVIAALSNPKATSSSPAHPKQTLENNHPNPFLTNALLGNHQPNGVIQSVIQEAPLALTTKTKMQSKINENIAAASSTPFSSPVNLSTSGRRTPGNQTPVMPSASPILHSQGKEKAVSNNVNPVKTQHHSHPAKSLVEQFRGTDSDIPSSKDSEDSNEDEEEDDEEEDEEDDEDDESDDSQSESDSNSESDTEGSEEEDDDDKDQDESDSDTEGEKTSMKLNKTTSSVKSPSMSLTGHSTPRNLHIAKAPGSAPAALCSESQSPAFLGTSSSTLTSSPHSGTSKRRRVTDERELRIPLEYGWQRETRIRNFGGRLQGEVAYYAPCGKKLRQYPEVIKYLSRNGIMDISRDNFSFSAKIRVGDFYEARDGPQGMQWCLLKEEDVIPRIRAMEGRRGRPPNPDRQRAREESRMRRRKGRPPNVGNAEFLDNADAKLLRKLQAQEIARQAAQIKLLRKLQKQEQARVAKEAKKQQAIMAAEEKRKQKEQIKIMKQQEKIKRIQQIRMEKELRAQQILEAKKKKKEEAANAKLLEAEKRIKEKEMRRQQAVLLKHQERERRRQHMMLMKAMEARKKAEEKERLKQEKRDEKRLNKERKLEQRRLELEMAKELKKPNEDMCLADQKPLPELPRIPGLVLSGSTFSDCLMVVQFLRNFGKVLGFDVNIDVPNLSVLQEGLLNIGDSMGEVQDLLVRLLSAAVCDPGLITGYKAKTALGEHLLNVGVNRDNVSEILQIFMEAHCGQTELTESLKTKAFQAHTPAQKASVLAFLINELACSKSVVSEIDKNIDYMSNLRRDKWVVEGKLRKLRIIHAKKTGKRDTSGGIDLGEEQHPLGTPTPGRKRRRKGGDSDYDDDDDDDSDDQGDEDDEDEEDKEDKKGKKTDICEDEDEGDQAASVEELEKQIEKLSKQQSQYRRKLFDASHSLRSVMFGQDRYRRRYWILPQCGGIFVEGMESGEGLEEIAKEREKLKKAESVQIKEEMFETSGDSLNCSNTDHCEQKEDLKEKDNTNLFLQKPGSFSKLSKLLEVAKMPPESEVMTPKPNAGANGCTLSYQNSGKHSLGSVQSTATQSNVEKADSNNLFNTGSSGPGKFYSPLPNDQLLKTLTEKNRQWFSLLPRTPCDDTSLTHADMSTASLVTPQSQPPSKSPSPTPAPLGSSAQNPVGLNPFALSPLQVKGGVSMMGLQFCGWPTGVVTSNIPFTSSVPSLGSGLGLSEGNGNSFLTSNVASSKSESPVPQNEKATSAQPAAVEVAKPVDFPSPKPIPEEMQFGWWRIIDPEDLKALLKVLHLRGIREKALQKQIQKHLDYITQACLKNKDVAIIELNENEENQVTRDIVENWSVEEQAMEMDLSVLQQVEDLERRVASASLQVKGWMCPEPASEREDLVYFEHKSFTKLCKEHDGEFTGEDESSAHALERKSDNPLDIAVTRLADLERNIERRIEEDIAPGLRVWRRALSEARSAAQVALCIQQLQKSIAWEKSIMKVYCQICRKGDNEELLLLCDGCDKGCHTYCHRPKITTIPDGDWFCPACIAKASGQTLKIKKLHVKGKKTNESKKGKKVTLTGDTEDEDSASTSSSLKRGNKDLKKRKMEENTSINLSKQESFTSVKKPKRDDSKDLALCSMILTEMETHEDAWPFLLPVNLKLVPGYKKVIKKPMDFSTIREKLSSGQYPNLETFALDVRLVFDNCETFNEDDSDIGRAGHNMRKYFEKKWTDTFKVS
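Compounds, titrated to a top concentration of 110 uM, were incubated 30 min at room temperature with preformed BAZ2B/acetyl-K14 H3 peptide complex (50 nM each). Proximity signal was measured by AlphaScreen after 20 min with beads.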
JMJD2A Tudor inh = qHTS Assay for Inhibitors of JMJD2A-Tudor Domain | Lysine-specific demethylase 4A (Homo sapiens), O75164 | Potency, µM (top dose mostly 114 µM), for inactives: at the top dose activity change, negative = inhibition, most hits filed as inhibitors | AlphaScreen JMJD2A-Tudor / H3K4me3 peptide binding | hit rate 4.4% among 390,000 | AID 504339, 2011; note: % is set by controls: 0 for no effect and ±100 for the full control effect; nearly all actives have a fitted effect of over 50% in size
Starred values were filed as active, the others as inactive; ? = inconclusive; nt = no result shown; [ ] = dose if it differs, or a comment. Sampled rows, rich in hits. Any-hit rate of the full collection: about 12%. Calls come from the whole dose curve; as a rule, active = well fitted curve in the direction sought with a large enough effect; inconclusive = small, poorly fitted or top-dose-only effect, or another doubt; inactive = no such curve, though single readings can be large; an effect the other way counts as inactive or inconclusive. Potency is the fitted concentration of half-maximal effect.

SMILES	HP1b chromo inh	Sfp PPTase inh	G9a inh	L3MBTL1 block	BAZ2B inh	JMJD2A Tudor inh
Cn1nnnc1NC(=O)c1ccccc1Cl	37%	-16%	40µM*	nt	50µM*	?
c1ccc(-c2nccc(-c3ccc4c(c3)OCO4)n2)cc1	160%	-9%	179%	nt	66%	84%
Cc1[nH]c2ccccc2c1/C=C/C(=O)c1ccncc1	22%	?	nt	37%	0%	-11%
Cc1cc(Cl)ccc1OCC(=O)N[C@@H](Cc1ccccc1)c1nc2ccccc2[nH]1	34%	7%	?	5%	56µM*	-17%
Cc1cc(C2CCCCC2)n(O)c(=O)c1	25%	5%	5%[59 µM]	-28%	79µM*	?
CCc1ccc(Nc2nnc(SCC(=O)NC(=O)CN3CCCC3=O)s2)cc1	-6%	nt	6.3µM*	-8%	?	?
O=C(NC1CCCCC1)/C(=N\O)c1ccccn1	-1%	-8%	50µM*	-2%	-31%	?
CCCN1CNC(=S)N(c2ccccc2C)C1	23%	3%	7%[59 µM]	nt	-13%	-1%
Cc1ccccc1N=Nc1ccc(O)c2ncccc12	?	3%	?	25µM*	7.9µM*	?
COc1ccc2oc(C)c(C(=O)NN)c2c1	24%	-18%	10µM*	nt	-11%	-23%
COc1ccc2cc(C3CC(c4ccco4)=NN3S(C)(=O)=O)c(Cl)nc2c1 (centres undefined)	?	50µM*	nt	-11%	?	-22%
COc1ccc(N(C(=O)c2ccco2)C(C(=O)NC2CCCC2)c2cccs2)cc1 (centres undefined)	8%	3%	-4%	-1%	-6%	-19%
COc1ccc(C(C)=O)cc1COC(=O)CNC(=O)c1ccc(F)cc1	30%	2%	-15%[59 µM]	2%	-1%	1%
CCCCN(C)S(=O)(=O)c1ccc(NC2=NS(=O)(=O)c3ccccc32)cc1	23%	nt	-18%[59 µM]	nt	0%	-9%
CC(C)(C)c1ccc(C(=O)NNc2cc(Cl)cc(Cl)c2)cc1	65%	14%	22µM*	-2%	-10%	-2%
CC(C)N(C)CCOC(=O)c1ccccc1Cl	17%	8%	-7%[59 µM]	7%	?	-4%
Cc1cc(C)cc(NC(=O)CSc2oc(-c3ccco3)nc2S(=O)(=O)c2ccc(Cl)cc2)c1	8%	nt	-28%[59 µM]	nt	?	?
NC(=O)c1ccc(SCC(=O)OCC(=O)NC2CCCCCCC2)c([N+](=O)[O-])c1	?	nt	?	-2%	-23%	?
CCc1c(C)c2ccc(O)c(CN3CCN(c4ccccc4)CC3)c2oc1=O	78%	nt	-35%[59 µM]	nt	2%	14%
Cc1ccc2[nH]c(=O)c(CN(Cc3ccccc3)Cc3nnnn3C3CCCC3)cc2c1	9%	40µM*	-43%[12.7 µM]	nt	?	?
Cc1c(Cl)cccc1NC(=O)Cn1cnc2nc3c(cc2c1=O)CCCC3	26%[57 µM]	nt	-6%[59 µM]	nt	5%	?
CC(C)c1ccc(NC(=O)CSc2ncccc2C(=O)Oc2cccc([N+](=O)[O-])c2)cc1	16%[57 µM]	-20%	50µM*	?	7%	-14%
COc1ccc([C@]23Cc4cc(C#N)ccc4C(O2)c2c(c4ccc(OC)cc4oc2=O)O3)cc1	nt	6%	?	nt	?	nt
CC(C)[C@@H](CC(=O)N[C@@H]1CCCC[C@H]1C(=O)N[C@H](CC(=O)N[C@@H](CCC(=O)O)CC(=O)O)Cc1ccccc1)NC(=O)C[C@H](Cc1c[nH]c2ccccc12)NC(=O)[C@@H]1CNCC[C@H]1N	nt	-8%	nt	nt	nt	nt
O=C1C2CC=C(Cl)CC2C(=O)N1CC1Cc2ccccc2CO1 (centres undefined)	30%	-17%	50µM*	nt	-35%	-10%
SMILES	HP1b chromo inh	Sfp PPTase inh	G9a inh	L3MBTL1 block	BAZ2B inh	JMJD2A Tudor inh
CCOC(=O)CNC(=O)O[C@@H]1Cc2cc(OC)ccc2O[C@H]1c1cccc(OC)c1	nt	-10%	nt	nt	nt	nt
CN1CCN(S(=O)(=O)c2ccc(N3CCN(c4ccc(O)cc4)CC3)c([N+](=O)[O-])c2)CC1	71µM*	nt	7.9µM*	-30%	?	32µM*
COc1ccc(-c2csc(N(CC(C)C)C(=O)c3ccco3)n2)cc1	17%	-2%	5%[0.501 µM]	4%[2.29 µM]	?	6%
CC(=O)OCC(=O)[C@@]1(O)CCC2C3C[C@H](C)C4=CC(=O)C=CC4(C)C3C(O)CC21C (some centres undefined)	nt	12%	31%[59 µM]	nt	nt	nt
COc1ccc2[nH]c(=O)c(CN(Cc3nnnn3Cc3ccco3)C3CCCCC3)cc2c1	-26%	8.9µM*	40µM*	?	50µM*	?
Cc1[nH]c2ccccc2c1-c1csc(NC(=O)CSCC(=O)O)n1	16%	-10%	?	-13%	-32%	-14%
O=C(/N=C1\NC(=O)C(F)(C(F)(F)F)S1)NC1CCCCC1 (centres undefined)	?	13µM*	3.2µM*	7%	-28%	50µM*
Cc1ccc(-c2cccc(NC(=O)C3C(C(=O)O)[C@@H]4C=C[C@H]3C4)c2)o1 (some centres undefined)	6%	7.9µM*	16µM*	-1%	?	-25%
CCC(C)NC(=O)C1CCN(S(=O)(=O)c2ccc3nc4c(c(C(=O)O)c3c2)CCCCC4)CC1 (centres undefined)	67%	3%	?	nt	-27%	-9%
C/C(=N\NC(=S)Nc1cccc(C)c1)c1cc2ccccc2o1	?	-17%	35µM*	-11%[11.4 µM]	?	25µM*
O=C(O)C1=C(Nc2ccccc2)OCC1=O	24%	21%	40µM*	nt	-1%	?
Cc1cc(Nc2cccc(Cl)c2)nc2ccc(NC(=O)COc3ccc(Cl)cc3)cc12	37%	nt	1%[59 µM]	nt	1%	3%
COc1ccc(CS(=O)(=O)/C(Cl)=C(/Cl)C(=O)Nc2ccc(OC)nc2)cc1	27%	1%	45µM*	nt	-7%	-21%
COc1ccc(CN(C(=O)Nc2ccc(C)c(F)c2)C2CCN(C(C)=O)CC2)cc1	30%	nt	3%[59 µM]	nt	5%	3%
CCOCCCN1C(=O)C(O)=C(C(C)=O)C1c1cccs1 (centres undefined)	12%	nt	nt	nt	nt	89µM*
COCC1CCN(C(=O)c2cc(COc3ccc4ncccc4c3)on2)CC1	0%	13%	nt	-1%	-1%	16µM*
CC(C)c1ccc(N=Cc2c(O)c3ccccc3oc2=O)cc1	83%	45µM*	4%	nt	34%	43%
